PubChem BioAssay AID1159580 (chemical genetic matrix, 2015)
About 2,000 (36%) of roughly 5,500 compounds were called active. Not shown: some 18% with an inconclusive outcome. No stated cut-off is given here; in the data, active means normalized growth mostly below about 0.91 (no sharp cut-off); inconclusive means no clear call, values can overlap the other calls; inactive means mostly above about 0.92. The list shows a part of the results.

Test: chemical genetic growth profiling, strain panel (AID 1159580);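 further: tested at 20 µM; growth read once vehicle control cultures reached saturation at 30 °C; 1 = growth at the plate median or of vehicle wells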
Conditions: S. cerevisiae deletion strains, growth OD
[1] = locus YMR307W, strain GAS1, stronger effect = lower value
[2] = locus YNL153C, strain GIM3, stronger effect = lower value

Measured: normalized growth

COc1cc2c(cc1O)C(Cc1ccc(O)cc1)N(C)CC2 (stereo not given)
inactive: locus YAL013W, strain DEP1, stronger effect = lower value 1.01 | locus YBR021W, strain FUR4, stronger effect = lower value 1.02 | locus YBR229C, strain ROT2, stronger effect = lower value 1.02 | locus YCL029C, strain bik1, stronger effect = lower value 1 | locus YDL035C, strain GPR1, stronger effect = lower value 1.05 | locus YDL074C, strain BRE1, stronger effect = lower value 1.06 | locus YDL101C, strain DUN1, stronger effect = lower value 1.02 | locus YDL185W, strain tfp1, stronger effect = lower value 1.01 | locus YDL192W, strain arf1, stronger effect = lower value 1.02 | locus YDR101C, strain arx1, stronger effect = lower value 1.01 | locus YDR162C, strain NBP2, stronger effect = lower value 1.05 | locus YDR318W, strain mcm21, stronger effect = lower value 1.01 | locus YDR388W, stronger effect = lower value 1.01 | locus YDR502C, strain sam2, stronger effect = lower value 0.979 | locus YER110C, stronger effect = lower value 0.977 | locus YER155C, strain BEM2, stronger effect = lower value 1.01 | locus YER167W, strain BCK2, stronger effect = lower value 1.02 | locus YGL078C, strain dbp3, stronger effect = lower value 0.984 | locus YGL086W, strain mad1, stronger effect = lower value 1.01 | locus YGL248W, strain PDE1, stronger effect = lower value 1.03 | locus YGR078C, strain PAC10, stronger effect = lower value 1.02 | locus YGR135W, strain pre9, stronger effect = lower value 0.981 | locus YGR252W, strain gcn5, stronger effect = lower value 0.923 | locus YHR079C, strain IRE1 (second series), stronger effect = lower value 0.991 | locus YHR094C, strain hxt1, stronger effect = lower value 0.982 | locus YHR129C, strain ARP1, stronger effect = lower value 1.02 | locus YHR200W, strain rpn10, stronger effect = lower value 0.986 | locus YIL066C, strain RNR3, stronger effect = lower value 1.03 | locus YIL073C, strain SPO22, stronger effect = lower value 0.998 | locus YIL125W, strain kgd1, stronger effect = lower value 1.01 | locus YIR030C, strain dcg1, stronger effect = lower value 1 | locus YJL095W, strain BCK1, stronger effect = lower value 1.03 | locus YJL134W, strain LCB3, stronger effect = lower value 1.02 | locus YJL168C, strain set2, stronger effect = lower value 0.998 | locus YJL187C, strain SWE1 (second series), stronger effect = lower value 1.02 | locus YKL009W, strain mrt4, stronger effect = lower value 1.02 | locus YKL068W, stronger effect = lower value 0.998 | locus YKL085W, strain MDH1 (second series), stronger effect = lower value 1.01 | locus YKL085W, strain MDH1, stronger effect = lower value 1.01 | locus YKL190W, strain CNB1, stronger effect = lower value 1.02 | locus YKR001C, strain vps1, stronger effect = lower value 1.01 | locus YLR039C, strain RIC1, stronger effect = lower value 1.05 | locus YLR058C, strain SHM2, stronger effect = lower value 1.04 | locus YLR102C, strain apc9, stronger effect = lower value 0.977 | locus YLR268W, strain sec22, stronger effect = lower value 1.03 | locus YLR330W, strain CHS5, stronger effect = lower value 1.02 | locus YLR342W, strain FKS1 (second series), stronger effect = lower value 1.07 | locus YLR371W, strain rom2, stronger effect = lower value 1.01 | locus YLR418C, strain cdc73, stronger effect = lower value 1.01 | locus YML016C, strain PPZ1, stronger effect = lower value 1.02 | locus YML032C, strain rad52, stronger effect = lower value 1.01 | locus YML124C, strain tub3, stronger effect = lower value 0.999 | locus YMR078C, strain ctf18, stronger effect = lower value 0.994 | locus YMR223W, strain ubp8, stronger effect = lower value 0.993 | [1] 1.12 | locus YNL067W, strain RPL9B, stronger effect = lower value 1.01 | [2] 1.01 | locus YNL233W, strain BNI4, stronger effect = lower value 1.01 | locus YNL250W, strain rad50, stronger effect = lower value 1 | locus YNL271C, strain bni1, stronger effect = lower value 1.01 | locus YNL298W, strain CLA4, stronger effect = lower value 1.01 | locus YNL307C, strain MCK1, stronger effect = lower value 0.994 | locus YNR052C, strain pop2, stronger effect = lower value 0.982 | locus YOL012C, strain htz1 0.669 | locus YOL147C, strain pex11, stronger effect = lower value 1 | locus YOR061W, strain CKA2, stronger effect = lower value 1.03 | locus YOR069W, strain VPS5, stronger effect = lower value 1.01 | locus YOR136W, strain idh2, stronger effect = lower value 0.972 | locus YOR144C, strain elg1, stronger effect = lower value 0.996 | locus YOR184W, strain ser1, stronger effect = lower value 1.05 | locus YOR316C, strain cot1, stronger effect = lower value 0.989 | locus YPR119W, strain clb2, stronger effect = lower value 0.991 | locus YPR141C, strain kar3, stronger effect = lower value 1.01 | locus YPR163C, strain tif3, stronger effect = lower value 0.998 | locus YPR167C, strain met16, stronger effect = lower value 0.973 | strain wtn01, stronger effect = lower value 1.01

O=c1ccn([C@@H]2O[C@H](COP(=O)(O)OP(=O)(O)O)[C@@H](O)[C@H]2O)c(=O)[nH]1
inactive: locus YAL040C, strain CLN3, stronger effect = lower value 0.981 | locus YCL061C, strain MRC1 (second series), stronger effect = lower value 0.991 | locus YDR363W, strain ESC2, stronger effect = lower value 0.981 | locus YER002W, strain NOP16, stronger effect = lower value 0.995 | locus YGR229C, strain SMI1, stronger effect = lower value 0.972 | locus YJR075W, strain HOC1, stronger effect = lower value 0.976 | [1] 0.985 | [2] 0.983 | locus YNL175C, strain NOP13, stronger effect = lower value 0.988 | locus YNL197C, strain WHI3, stronger effect = lower value 0.967 | locus YNL224C, strain SQS1, stronger effect = lower value 0.992 | locus YNL322C, strain KRE1, stronger effect = lower value 0.971 | locus YOR083W, strain WHI5 (second series), stronger effect = lower value 0.992 | locus YPL241C, strain CIN2, stronger effect = lower value 1
